Assay results: the supplement of paper PMC10849652
Of roughly 7,900 targets only a part is listed; those with a hit were picked by preference. About 0.6% of all pairs of compound and target were hits. A number with no mark means an inactive call.

Assays:
Test in all cases: log2 fold change, soluble protein after heating vs DMSO (PISA); higher = thermal stabilisation; K562 cells, 10 uM, 30 min; active = over 0.2 and 3.5 SD of the protein, either way, in both replicates (recomputed)
saracatinib = compound: CN1CCN(CCOc2cc(OC3CCOCC3)c3c(Nc4c(Cl)ccc5c4OCO5)ncnc3c2)CC1 [saracatinib]
In short: (§1)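 Values are thermal stability changes relative to control samples and are taken from duplicates. They are stated as log2 fold changes. Before quantification by TMTpro 16plex LC-MS/MS with equalised channel sums, K562 cells at 2×10^6 cells/mL were treated with 10 μM compound for 30 min, heated in aliquots for 3 min across 48°C-58°C, pooled, extracted in PBS with 0.5% NP-40 at 4°C, and centrifuged at 21,000xg for 90 min to give the soluble supernatant.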

sotrastaurin = compound: CN1CCN(c2nc(C3=C(c4c[nH]c5ccccc45)C(=O)NC3=O)c3ccccc3n2)CC1 [sotrastaurin]
In short: as §1

alvocidib = compound: CN1CC[C@H](c2c(O)cc(O)c3c(=O)cc(-c4ccccc4Cl)oc23)[C@H](O)C1 [alvocidib]
In short: as §1

Tubastatin A = compound: CN1CCc2c(c3ccccc3n2Cc2ccc(C(=O)NO)cc2)C1 [Tubastatin A]
In short: as §1

[1] = compound: CNC(=O)C1=CC=CC=C1NC2=NC(=NC=C2Cl)NC3=C(C=C(C=C3)N4CCOCC4)OC
In short: as §1

defactinib = compound: CNC(=O)c1ccc(Nc2ncc(C(F)(F)F)c(NCc3nccnc3N(C)S(C)(=O)=O)n2)cc1 [defactinib]
In short: as §1

rucaparib = compound: CNCc1ccc(-c2[nH]c3cc(F)cc4c3c2CCNC4=O)cc1 [rucaparib]
In short: as §1

[2] = compound: CNc1nc(-c2ccc3c(N)n[nH]c3c2)cc(N2C[C@@H](C(=O)NC3CCCCC3)CC[C@H]2C)n1
In short: as §1

encorafenib = compound: COC(=O)N[C@@H](C)CNc1nccc(-c2cn(C(C)C)nc2-c2cc(Cl)cc(NS(C)(=O)=O)c2F)n1 [encorafenib]
In short: as §1

[3] = compound: COC(=O)[C@H](CCSC)NC(=O)C1=C(C=C(C=C1)NC[C@H](CS)N)C2=CC=CC=C2
In short: as §1

UniProt Q9UP52, sequence (Q9UP52 whole entry, looked up): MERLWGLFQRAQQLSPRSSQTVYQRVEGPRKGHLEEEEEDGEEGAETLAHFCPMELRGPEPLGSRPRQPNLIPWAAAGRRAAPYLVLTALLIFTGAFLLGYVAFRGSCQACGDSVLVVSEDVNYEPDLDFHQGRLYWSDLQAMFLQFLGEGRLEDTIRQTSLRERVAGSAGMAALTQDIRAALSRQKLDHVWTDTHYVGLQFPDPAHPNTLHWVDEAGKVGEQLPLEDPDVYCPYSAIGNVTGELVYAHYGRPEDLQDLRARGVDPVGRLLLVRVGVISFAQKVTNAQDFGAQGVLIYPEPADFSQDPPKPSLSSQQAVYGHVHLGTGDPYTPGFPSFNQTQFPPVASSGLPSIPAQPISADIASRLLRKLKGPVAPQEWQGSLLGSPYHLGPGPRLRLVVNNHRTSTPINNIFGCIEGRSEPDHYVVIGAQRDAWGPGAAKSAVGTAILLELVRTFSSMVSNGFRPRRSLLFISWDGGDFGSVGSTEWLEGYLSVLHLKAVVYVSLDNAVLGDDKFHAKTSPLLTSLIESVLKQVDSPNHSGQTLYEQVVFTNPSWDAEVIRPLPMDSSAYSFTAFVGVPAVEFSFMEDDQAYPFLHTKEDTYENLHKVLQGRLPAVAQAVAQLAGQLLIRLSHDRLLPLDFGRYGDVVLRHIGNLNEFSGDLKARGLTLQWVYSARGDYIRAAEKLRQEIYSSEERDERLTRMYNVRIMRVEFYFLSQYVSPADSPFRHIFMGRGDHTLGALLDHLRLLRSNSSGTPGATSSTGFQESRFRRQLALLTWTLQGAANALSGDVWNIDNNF
UniProt Q9BSF4, sequence (Q9BSF4 whole entry, looked up): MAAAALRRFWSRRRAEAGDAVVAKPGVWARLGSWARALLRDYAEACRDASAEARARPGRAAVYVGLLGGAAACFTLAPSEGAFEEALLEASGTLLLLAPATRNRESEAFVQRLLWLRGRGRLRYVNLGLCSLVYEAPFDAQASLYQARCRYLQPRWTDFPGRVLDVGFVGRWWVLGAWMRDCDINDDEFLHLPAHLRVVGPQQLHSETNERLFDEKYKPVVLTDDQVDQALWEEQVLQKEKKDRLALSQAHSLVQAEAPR
UniProt Q9BZD2, sequence (Q9BZD2 whole entry, looked up): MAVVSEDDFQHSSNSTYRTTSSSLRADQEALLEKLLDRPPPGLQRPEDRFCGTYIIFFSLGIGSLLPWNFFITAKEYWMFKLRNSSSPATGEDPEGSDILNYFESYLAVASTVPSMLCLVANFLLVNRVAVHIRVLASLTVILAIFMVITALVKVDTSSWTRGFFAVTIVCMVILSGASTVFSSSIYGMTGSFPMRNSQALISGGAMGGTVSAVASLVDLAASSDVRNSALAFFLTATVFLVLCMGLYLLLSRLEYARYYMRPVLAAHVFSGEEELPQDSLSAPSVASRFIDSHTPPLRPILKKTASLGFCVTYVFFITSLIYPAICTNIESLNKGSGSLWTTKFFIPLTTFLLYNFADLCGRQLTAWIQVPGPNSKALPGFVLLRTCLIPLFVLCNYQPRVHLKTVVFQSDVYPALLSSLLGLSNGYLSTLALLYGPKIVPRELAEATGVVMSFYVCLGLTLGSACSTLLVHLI
UniProt P50225, sequence (P50225 whole entry, looked up): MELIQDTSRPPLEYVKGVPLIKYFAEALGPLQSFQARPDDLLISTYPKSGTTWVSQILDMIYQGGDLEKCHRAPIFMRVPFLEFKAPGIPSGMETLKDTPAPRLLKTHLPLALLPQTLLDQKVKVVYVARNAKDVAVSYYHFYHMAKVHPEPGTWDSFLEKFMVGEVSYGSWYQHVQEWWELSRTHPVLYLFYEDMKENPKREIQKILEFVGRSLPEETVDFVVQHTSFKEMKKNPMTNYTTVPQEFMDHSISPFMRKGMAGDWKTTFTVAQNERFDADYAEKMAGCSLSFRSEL
UniProt Q9H2K8, sequence (Q9H2K8 whole entry, looked up): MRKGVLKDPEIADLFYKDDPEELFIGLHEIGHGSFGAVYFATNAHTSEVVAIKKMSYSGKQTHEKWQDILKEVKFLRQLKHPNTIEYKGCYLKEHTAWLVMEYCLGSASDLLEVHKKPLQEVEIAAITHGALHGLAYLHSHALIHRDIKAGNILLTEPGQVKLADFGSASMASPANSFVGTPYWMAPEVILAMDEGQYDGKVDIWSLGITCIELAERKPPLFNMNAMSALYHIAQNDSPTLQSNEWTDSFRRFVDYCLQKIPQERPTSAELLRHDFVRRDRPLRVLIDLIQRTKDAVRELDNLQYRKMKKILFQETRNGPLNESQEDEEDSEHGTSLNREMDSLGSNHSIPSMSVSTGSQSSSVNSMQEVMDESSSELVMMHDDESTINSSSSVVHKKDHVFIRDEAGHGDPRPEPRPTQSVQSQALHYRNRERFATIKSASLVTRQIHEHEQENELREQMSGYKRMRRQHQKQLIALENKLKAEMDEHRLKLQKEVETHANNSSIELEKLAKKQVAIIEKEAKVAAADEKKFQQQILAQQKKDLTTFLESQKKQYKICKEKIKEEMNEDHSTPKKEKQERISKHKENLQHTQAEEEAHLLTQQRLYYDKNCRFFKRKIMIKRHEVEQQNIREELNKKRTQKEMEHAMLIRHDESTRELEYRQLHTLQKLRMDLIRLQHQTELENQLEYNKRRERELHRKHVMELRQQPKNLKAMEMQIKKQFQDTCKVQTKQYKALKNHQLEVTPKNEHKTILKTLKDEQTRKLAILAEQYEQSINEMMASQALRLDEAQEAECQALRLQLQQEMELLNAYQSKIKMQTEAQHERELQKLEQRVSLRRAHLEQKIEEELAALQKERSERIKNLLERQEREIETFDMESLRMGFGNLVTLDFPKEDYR
UniProt Q9BUA3, sequence (Q9BUA3 whole entry, looked up): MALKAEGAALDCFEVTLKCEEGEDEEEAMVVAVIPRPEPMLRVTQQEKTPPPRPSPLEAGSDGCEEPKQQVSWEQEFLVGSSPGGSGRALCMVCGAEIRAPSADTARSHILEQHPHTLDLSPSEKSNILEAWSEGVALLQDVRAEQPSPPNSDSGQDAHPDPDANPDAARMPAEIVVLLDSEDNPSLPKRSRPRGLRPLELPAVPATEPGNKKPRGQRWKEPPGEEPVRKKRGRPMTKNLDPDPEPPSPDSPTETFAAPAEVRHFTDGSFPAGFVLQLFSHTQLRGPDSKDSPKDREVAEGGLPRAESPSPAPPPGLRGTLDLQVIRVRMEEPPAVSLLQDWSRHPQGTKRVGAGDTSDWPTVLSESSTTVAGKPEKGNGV
UniProt Q9ULP9, sequence (Q9ULP9 whole entry, looked up): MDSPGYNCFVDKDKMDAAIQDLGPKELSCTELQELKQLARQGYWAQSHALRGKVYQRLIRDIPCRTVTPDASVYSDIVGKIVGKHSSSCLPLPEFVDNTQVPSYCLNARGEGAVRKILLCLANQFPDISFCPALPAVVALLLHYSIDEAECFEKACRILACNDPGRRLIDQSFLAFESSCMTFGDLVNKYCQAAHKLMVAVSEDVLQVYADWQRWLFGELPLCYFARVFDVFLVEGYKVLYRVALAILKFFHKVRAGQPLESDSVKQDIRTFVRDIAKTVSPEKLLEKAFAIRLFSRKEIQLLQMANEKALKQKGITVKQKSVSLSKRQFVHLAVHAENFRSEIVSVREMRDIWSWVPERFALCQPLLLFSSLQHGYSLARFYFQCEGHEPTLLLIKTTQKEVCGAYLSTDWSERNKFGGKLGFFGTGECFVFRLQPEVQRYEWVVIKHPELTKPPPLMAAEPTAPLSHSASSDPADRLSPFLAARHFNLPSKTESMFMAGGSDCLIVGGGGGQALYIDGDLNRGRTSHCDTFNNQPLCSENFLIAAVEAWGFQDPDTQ
UniProt Q969G3, sequence (Q969G3 whole entry, looked up): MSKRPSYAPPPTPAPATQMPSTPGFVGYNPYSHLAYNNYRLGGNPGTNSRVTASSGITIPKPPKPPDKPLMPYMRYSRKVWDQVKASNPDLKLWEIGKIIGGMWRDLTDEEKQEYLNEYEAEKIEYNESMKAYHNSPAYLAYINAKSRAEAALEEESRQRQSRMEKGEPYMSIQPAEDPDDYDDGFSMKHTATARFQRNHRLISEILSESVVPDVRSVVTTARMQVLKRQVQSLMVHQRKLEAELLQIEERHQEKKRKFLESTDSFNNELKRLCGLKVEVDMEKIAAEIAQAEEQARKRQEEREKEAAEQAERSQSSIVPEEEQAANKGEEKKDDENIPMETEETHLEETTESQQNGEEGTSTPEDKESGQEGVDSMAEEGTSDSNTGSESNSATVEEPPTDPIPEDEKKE
UniProt Q9Y6I9, sequence (Q9Y6I9 whole entry, looked up): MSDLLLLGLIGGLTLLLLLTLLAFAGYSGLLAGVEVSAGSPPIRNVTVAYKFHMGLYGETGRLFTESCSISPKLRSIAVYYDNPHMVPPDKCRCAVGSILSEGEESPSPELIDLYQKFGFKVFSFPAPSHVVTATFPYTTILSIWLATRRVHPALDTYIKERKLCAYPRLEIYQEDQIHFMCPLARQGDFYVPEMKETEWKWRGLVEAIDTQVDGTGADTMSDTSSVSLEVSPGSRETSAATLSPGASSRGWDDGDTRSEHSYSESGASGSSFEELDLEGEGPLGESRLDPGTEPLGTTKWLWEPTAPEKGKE
UniProt P15907, sequence (P15907 whole entry, looked up): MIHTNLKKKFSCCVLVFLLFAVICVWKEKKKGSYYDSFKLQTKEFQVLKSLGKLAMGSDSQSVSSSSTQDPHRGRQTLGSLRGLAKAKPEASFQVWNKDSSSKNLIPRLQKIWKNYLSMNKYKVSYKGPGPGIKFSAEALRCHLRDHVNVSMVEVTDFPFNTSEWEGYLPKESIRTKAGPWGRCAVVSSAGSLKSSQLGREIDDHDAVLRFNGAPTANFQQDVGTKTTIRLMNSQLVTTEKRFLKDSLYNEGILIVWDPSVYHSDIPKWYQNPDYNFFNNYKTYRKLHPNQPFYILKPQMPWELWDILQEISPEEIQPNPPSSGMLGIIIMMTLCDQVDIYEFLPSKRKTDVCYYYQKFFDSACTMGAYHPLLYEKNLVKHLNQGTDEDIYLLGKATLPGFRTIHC
UniProt P62072, sequence (P62072 whole entry, looked up): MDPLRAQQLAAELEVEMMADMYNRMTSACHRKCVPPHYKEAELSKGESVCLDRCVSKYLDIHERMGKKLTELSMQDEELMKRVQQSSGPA

Target | log2 fold change (saracatinib) | log2 fold change (sotrastaurin) | log2 fold change (alvocidib) | log2 fold change (Tubastatin A) | log2 fold change [1] | log2 fold change (defactinib) | log2 fold change (rucaparib) | log2 fold change [2] | log2 fold change (encorafenib) | log2 fold change [3]
SSR3 isoform 2 (UniProt Q9UNL2) | 0.153 | 0.083 | -0.108 | -0.04 | 0.006 | -0.006 | -0.049 | -0.052 | 0.001 | 0.086
SMARCAD1 isoform 2 (UniProt Q9H4L7) | -0.086 | -0.043 | -0.243 | 0.053 | 0.016 | -0.099 | -0.056 | 0.035 | 0.029 | -0.023
TFAM (UniProt Q00059) | -0.017 | 0.052 | 0.116 | 0.052 | -0.008 | 0.107 | 0.042 | -0.01 | 0.039 | 0.047
TCOF1 isoform 4 (UniProt Q13428) | 0.016 | -0.064 | 0.012 | 0.013 | -0.006 | -0.033 | 0.02 | -0.038 | 0.002 | 0.026
TAOK3 (UniProt Q9H2K8) | -0.002 | -0.089 | -0.062 | 0.042 | -0.031 | -0.109 | -0.013 | 0.019 | 0.052 | -0.044
SURF2 (UniProt Q15527) | 0.034 | -0.02 | 0 | 0.066 | -0.015 | -0.056 | -0.055 | -0.059 | -0.037 | -0.016
STOM (UniProt P27105) | -0.015 | 0.039 | 0.169 | 0.016 | -0.019 | 0.068 | 0.006 | -0.03 | 0.016 | 0.002
SRP68 (UniProt Q9UHB9) | -0.033 | -0.179 | 0.044 | 0.085 | -0.002 | -0.019 | 0.152 | 0.049 | 0.14 | -0.073
SMARCE1 (UniProt Q969G3) | -0.036 | -0.204 | -0.033 | 0.018 | -0.032 | 0.579 (active) | -0.016 | 0.023 | 0.166 | -0.199
ST6GAL1 (UniProt P15907) | -0.001 | 0.018 | 0.006 | 0.026 | 0.159 | -0.03 | 0.004 | 0.05 | 0.037 | -0.08
TIMM21 (UniProt Q9BVV7) | 0 | -0.001 | -0.05 | -0.048 | -0.025 | -0.007 | -0.04 | -0.016 | 0.063 | 0.051
SLC38A2 (UniProt Q96QD8) | -0.007 | 0.027 | 0 | -0.043 | 0.004 | -0.034 | -0.044 | -0.188 | 0.045 | -0.024
SPINDOC (UniProt Q9BUA3) | 0.185 | -0.23 | 0.025 | -0.121 | -0.039 | 0.068 | 0 | -0.02 | 0.057 | 0.049
TBC1D23 (UniProt Q9NUY8) | -0.023 | -0.073 | -0.053 | 0.043 | -0.027 | -0.109 | -0.038 | -0.074 | 0.079 | -0.047
SREK1 isoform 2 (UniProt Q8WXA9) | -0.034 | -0.106 | 0.005 | 0.061 | -0.422 | -0.371 | 0.083 | 0.013 | 0.059 | -0.007
TFR2 (UniProt Q9UP52) | 0.007 | -0.031 | 0.029 | -0.053 | 0.006 | 0.029 | 0.029 | -0.129 | -0.015 | 0.009

Target | log2 fold change (saracatinib) | log2 fold change (sotrastaurin) | log2 fold change (alvocidib) | log2 fold change (Tubastatin A) | log2 fold change [1] | log2 fold change (defactinib) | log2 fold change (rucaparib) | log2 fold change [2] | log2 fold change (encorafenib) | log2 fold change [3]
SLC29A3 (UniProt Q9BZD2) | 0.089 | 0.056 | 0.045 | 0.092 | 0.105 | 0.013 | -0.083 | -0.018 | -0.05 | 0.055
TEX264 (UniProt Q9Y6I9) | -0.041 | -0.027 | -0.036 | -0.077 | 0.13 | 0.112 | 0.407 | 0.629 (active) | -0.039 | 0.071
STX17 (UniProt P56962) | -0.038 | 0 | -0.217 | 0.044 | 0.021 | -0.266 | 0.152 | 0.127 | 0.091 | -0.001
SPG11 (UniProt Q96JI7) | -0.281 | 0.055 | 0.28 | 0.012 | -0.156 | 0.151 | 0.046 | 0.119 | -0.094 | 0.069
STK4 (UniProt Q13043) | 0.006 | 0.029 | -0.01 | 0.039 | 0.01 | -0.002 | -0.008 | 0.012 | 0.077 | -0.003
TACC2 (UniProt O95359) | -0.003 | 0.115 | -0.084 | -0.041 | 0.075 | -0.091 | -0.045 | -0.105 | -0.013 | 0.039
STRN (UniProt O43815) | 0.022 | 0.026 | -0.097 | 0.013 | -0.007 | -0.076 | -0.007 | -0.026 | 0.017 | -0.017
TIMM29 (UniProt Q9BSF4) | 0.054 | 0.051 | -0.068 | 0.003 | -0.03 | 0.1 | -0.008 | 0.002 | -0.098 | 0.13
SURF1 (UniProt Q15526) | 0.034 | -0.084 | -0.078 | -0.03 | 0.026 | -0.012 | -0.083 | -0.092 | 0.017 | -0.105
TFB2M (UniProt Q9H5Q4) | -0.029 | -0.031 | -0.082 | -0.012 | 0.02 | -0.06 | -0.013 | -0.054 | -0.002 | -0.001
SPTBN4 (UniProt Q9H254) | -0.056 | 0.009 | 0.095 | -0.005 | -0.284 | 0.039 | 0.059 | -0.035 | -0.076 | -0.002
STXBP2 isoform 3 (UniProt Q15833) | -0.138 | -0.242 | -0.113 | 0.085 | -0.091 | -0.133 | 0.157 | 0.142 | 0.176 | -0.203
TIMM10 (UniProt P62072) | -0.058 | 0.018 | 0.08 | -0.027 | -0.015 | -0.073 | -0.062 | 0.039 | -0.013 | 0.002
SULT1A1 (UniProt P50225) | 0.052 | -0.03 | -0.061 | -0.004 | 0.105 | -0.214 | -0.048 | 0.05 | 0.084 | -0.125
TBC1D24 (UniProt Q9ULP9) | -0.025 | -0.016 | -0.379 (active) | -0.044 | -0.075 | -0.106 | -0.148 | 0.077 | -0.011 | -0.005
